CBFb-RUNX1 inh: blocks binding between human CBF-beta and RUNX1. Q01196+Q13951. AlphaScreen CBFb-His/RUNX1-biotin binding, biochemical. Potency, µM (doses to about 59.8 µM), actives largely listed as inhibitors. 230,000 tested, under 10 active
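Bead-based AlphaScreen assay; binding partners His-tagged CBF-beta and biotinylated RUNX1 at 30 nM each. Compound exposure 15 min after a 20-min protein preincubation; bead step 90 min; all steps at room temperature.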
TRPV1 agonist: human TRPV1 agonism; Q8NER1; TRPV1-expressing cells, Fluo-8 calcium influx, agonist mode; activation, % at 8.33 µM; 0.19% of 320,000 active; in the data active means activation above about 80%; inconclusive means between about 30% and that limit
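Fluo-8 calcium influx in TRPV1-expressing cells, kinetic read (ex 480/em 520 nm). Compound added and read 3 min for agonist activity, followed by capsaicin at EC20 final and 2 min further read for enhancement.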
Apoferritin bind: binds horse apoferritin like a general anesthetic. 0.074% of 350,000 active. apoferritin/1-aminoanthracene competitive binding, fluorescence. AID 485281. Potency, µM (doses to about 77.5 µM), actives largely listed as inhibitors; further: nearly all actives have a fitted effect of over 20% in size
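Apoferritin-based anesthetic binding model; compound displacement of fluorescent 1-AMA measured as endpoint fluorescence after 10 minutes at room temperature, scaled to free-ligand and complex controls.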
TRPV1 PAM: human TRPV1 potentiation | Q8NER1 | TRPV1-expressing cells, Fluo-8 calcium influx, capsaicin EC20 potentiation | potentiation, % at 8.33 µM | 0.02% of 320,000 active | AID 540277; in the data active means potentiation above about 80%; inconclusive means between about 30% and that limit
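TRPV1-expressing cells were cultured overnight at 35.5C and loaded with Fluo-8 calcium dye for 40 to 90 min at room temperature. After a 10 s baseline, compound was added and calcium influx was read kinetically for 3 min (ex 480/em 520 nm).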
AT treatment: potential ataxia-telangiectasia treatments restoring KAP-1 phosphorylation; AID 485349; Potency, µM (titrated, usually from 57.5 µM), hits mostly activators; 0.19% of 320,000 active; F2112 A-T fibroblasts, KAP-1 phosphorylation AlphaLISA; neocarzinostatin DNA damage 30 min before lysis; further: nearly all actives have a fitted effect of over 45% in size
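ATM-like activity read as KAP-1 phosphorylation via AlphaLISA donor/acceptor antibody pairs after lysis and 6 hr at 25C. Cells were ATM-null patient fibroblasts (F2112, hTERT), dosed 60 min, then exposed to the DSB inducer NCS for 30 min.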
Numbers stand for hits; - = inactive; ? = inconclusive; . = no result given; [ ] = another dose, or the depositor's remark. Shown are actives, neighbours in structure and some others; about 0.39% of the full set was active somewhere. Unless noted, the call rests on the fitted dose curve; in most records, active means well fitted curve in the direction sought with a large enough effect; inconclusive means small, poorly fitted or top-dose-only effect, or another doubt; inactive means no such curve, though single readings can be large; an effect the other way counts as inactive or inconclusive.

SMILES	CBFb-RUNX1 inh	TRPV1 agonist	Apoferritin bind	TRPV1 PAM	AT treatment
CC(C)Nc1oc(-c2ccccc2)nc1-c1cccc2ccccc12	-	.	.	.	.
CCOC(=O)[C@H]1[C@H]2COc3ccc(Cl)cc3[C@@H]2N2C(=O)c3ccc(C)cc3NC(=O)[C@@]12C	.	99	.	?	-
O=C1CC2(CCCC2)CC(=O)N1CCCCNCC1COc2ccccc2O1 (stereo not drawn)	-	.	-	.	.
CC(C)(C)c1ccc(C(=O)Nc2cccnc2)cc1	.	94	-	-	-
COc1ccc(NC(=O)c2oc3ccccc3c2CSC)cn1	.	?	-	-	-
CCCC[C@H](NC(C)=O)C(=O)N[C@H]1CC(=O)NCCCC[C@@H](C(N)=O)NC(=O)[C@H](Cc2c[nH]c3ccccc23)NC(=O)[C@H](CCCN=C(N)N)NC(=O)[C@@H](Cc2ccccc2)NC(=O)[C@H](Cc2cnc[nH]2)NC1=O	-	.	-	.	.
Cc1cc(C)c2c(=O)cc(C(=O)NCc3ccccc3)oc2c1	.	-	-	-	35µM
CSCC[C@H](NC(=O)[C@H](Cc1ccccc1)NC(=O)[C@H](Cc1cnc[nH]1)NC(=O)CNC(=O)[C@@H](NC(=O)[C@H](C)NC(=O)[C@H](Cc1c[nH]c2ccccc12)NC(=O)[C@H](CCC(N)=O)NC(=O)[C@@H]1CCCN1C(=O)[C@@H](NC(=O)[C@@H]1CCC(=O)N1)C(C)C)C(C)C)C(N)=O	-	.	-	.	.
COC(=O)Cc1ccc(NC(=O)c2ccc(C(C)(C)C)cc2)cc1	-	81	-	-	.
OC[C@@H]1O[C@H](O)[C@H](O)[C@@H](O)[C@@H]1O	-	.	-	.	.
CCC(=O)Nc1cccc(C(=O)/C=C/c2cc(Br)ccc2OC)c1	-	-	?	-	35µM
C=CCSc1nc2ccccc2n1C(=O)/C=C/c1ccc(OC)c(OC)c1	-	-	-	-	32µM
COc1ccc2sc(-c3ccc(N(C)C)cc3)c(C#Cc3cncn3C)c2c1	.	.	.	.	32µM
Cc1cc(C)c(C)c(OCC(=O)N2CCCCCC2)c1	-	-	20µM	-	-
CC(C)c1ccc(NC2CCCN(C(=O)c3ccco3)C2)cc1 (stereo not drawn)	.	97.5	?	-	-
COc1ccc2sc(-c3ccc(SC)cc3)c(C#CC(C)(C)O)c2c1	.	-	.	-	?
CCN(CC)c1ccc(NC(=O)c2cnccn2)cc1S(=O)(=O)Nc1ccc(OC)cc1	-	85	-	-	-
NC(=O)C1CCN(C(=O)CCSCc2ccc(Cl)c(Cl)c2)CC1	.	88	-	-	-
O=C1NCCN1C(=O)C12CC3CC(CC(C3)C1)C2	-	-	14µM	-	-
Cc1cnc(NC(=O)c2cc3c(s2)CCCC3)s1	-	89	-	-	.
CC(C)(C)c1cc(C(=O)NNC(=O)c2ccc(Cl)cc2)no1	-	82	-	-	-
O=C1/C(=C/c2ccccc2)CSc2sccc21	-	-	14µM	-	.
CCCCc1cc2c(cn1)=C(OC(=O)c1cccs1)C(C)(OC(=O)CC)C(=O)C=2 (stereo not drawn)	-[13.1 µM]	.	.	.	.
COc1cc(OC)cc(-c2nnc3n2N=C(c2ccccc2OC)CS3)c1	-	.	?	.	.
CCOC(=O)[C@H]1[C@H]2COc3ccc(Cl)cc3[C@@H]2N2C(=O)c3ccccc3NC(=O)[C@@]12C	.	?	.	-	-
SMILES	CBFb-RUNX1 inh	TRPV1 agonist	Apoferritin bind	TRPV1 PAM	AT treatment
Clc1ccc(CN2CC[C@H]3C=CCc4cccc(c43)C2)cc1	.	-	.	-	35µM
c1ccc2c(c1)SCc1c-2[nH]c2ccccc12	-	.	-	.	.
Cc1cc(Oc2ccc(C(C)(C)C)cc2)nc(N2CCOCC2)n1	-	-	-	-	.
COc1ccc2c(n1)Sc1nc3ccccc3nc1N2	-	110	-	-	-
Cc1cc(C)c2oc(C(=O)NCc3ccccc3)cc(=O)c2c1	.	-	-	-	-
CCCc1ccc(Oc2cc(C)nc(N3CCOCC3)n2)cc1	-	-	-	-	25.1µM
CC1=CC23C(=O)C(C=C(CO)[C@@H](O)[C@]2(O)[C@H]1O)[C@H]1[C@@H](C[C@H]3C)C1(C)C (stereo partly drawn)	-	.	-	.	.
